Changes are numbered by the printed parent chain.
How the values were obtained:
Experiment in all cases: PBM; 200 nM protein, PBS
Conditions in all cases: dsDNA, one strand shown
[1] = molecular target: ALX1 (Homo sapiens, UniProt Q15699 118-204, L144V)
[2] = molecular target: ALX1 (Homo sapiens, UniProt Q15699 118-204, L144R)
[3] = molecular target: ALX1 (Homo sapiens, UniProt Q15699 118-204)
[4] = molecular target: HOXA4 (Homo sapiens, UniProt Q00056 201-287, W262R)
[5] = molecular target: HOXA4 (Homo sapiens, UniProt Q00056 201-287, R217L)
[6] = molecular target: HOXA4 (Homo sapiens, UniProt Q00056 201-287)
[7] = molecular target: HOXA4 (Homo sapiens, UniProt Q00056 201-287, W262F)
[8] = molecular target: T1, PAX4 (Homo sapiens, UniProt O43316 9-242, R200K)
T1 sequence: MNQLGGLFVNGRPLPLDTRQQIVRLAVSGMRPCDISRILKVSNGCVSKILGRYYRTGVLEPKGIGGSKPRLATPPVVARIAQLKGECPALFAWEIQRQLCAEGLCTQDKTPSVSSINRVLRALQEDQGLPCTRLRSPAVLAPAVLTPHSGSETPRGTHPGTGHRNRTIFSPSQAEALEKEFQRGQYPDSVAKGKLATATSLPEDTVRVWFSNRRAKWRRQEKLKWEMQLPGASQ

[9] = molecular target: T2, PAX4 (Homo sapiens, UniProt O43316 9-242)
T2 sequence: T1 sequence with K192R

[10] = molecular target: T3, PAX4 (Homo sapiens, UniProt O43316 9-242, R200Q)
T3 sequence: T1 sequence with K192Q

[11] = molecular target: T4, PAX4 (Homo sapiens, UniProt O43316 9-242, F177V)
T4 sequence: T1 sequence with F169V, K192R

[12] = molecular target: T5, PAX4 (Homo sapiens, UniProt O43316 9-242, F177Y)
T5 sequence: T1 sequence with F169Y, K192R

[13] = molecular target: T6, PAX4 (Homo sapiens, UniProt O43316 9-242, R227W)
T6 sequence: T1 sequence with K192R, R219W

[14] = molecular target: PRRX1 (Homo sapiens, UniProt P54821 80-166)
[15] = molecular target: ALX3 (Homo sapiens, UniProt O95076 139-225, N203Q)
[16] = molecular target: VAX1 (Homo sapiens, UniProt Q5SQQ9 86-172)
[17] = molecular target: ALX3 (Homo sapiens, UniProt O95076 139-225, L168Q)
[18] = molecular target: ALX3 (Homo sapiens, UniProt O95076 139-225, L168V)
[19] = molecular target: VAX1 (Homo sapiens, UniProt Q5SQQ9 86-172, T142I)
[20] = molecular target: VAX1 (Homo sapiens, UniProt Q5SQQ9 86-172, K157R)
Chain of VAX1 (Homo sapiens, UniProt Q5SQQ9 86-172, K157R) (Q5SQQ9 86-172 K157R): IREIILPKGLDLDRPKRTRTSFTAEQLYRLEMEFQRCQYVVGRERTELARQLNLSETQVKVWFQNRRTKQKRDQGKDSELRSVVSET

Chain of VAX1 (Homo sapiens, UniProt Q5SQQ9 86-172) (Q5SQQ9 86-172): as the sequence (Q5SQQ9 86-172 K157R) above, with R72K counted along it
Chain of ALX3 (Homo sapiens, UniProt O95076 139-225, L168V) (O95076 139-225 L168V): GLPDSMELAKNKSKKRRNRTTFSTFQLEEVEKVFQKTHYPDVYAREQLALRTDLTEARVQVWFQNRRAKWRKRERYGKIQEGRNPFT
Chain of ALX1 (Homo sapiens, UniProt Q15699 118-204, L144V) (Q15699 118-204 L144V): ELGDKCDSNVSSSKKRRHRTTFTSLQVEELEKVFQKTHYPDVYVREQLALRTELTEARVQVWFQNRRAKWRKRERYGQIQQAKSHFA
Chain of ALX1 (Homo sapiens, UniProt Q15699 118-204) (Q15699 118-204): as the sequence (Q15699 118-204 L144V) above, with V27L counted along it
Chain of HOXA4 (Homo sapiens, UniProt Q00056 201-287) (Q00056 201-287): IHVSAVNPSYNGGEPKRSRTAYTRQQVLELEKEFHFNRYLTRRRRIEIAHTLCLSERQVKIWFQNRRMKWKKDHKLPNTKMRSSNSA
Chain of HOXA4 (Homo sapiens, UniProt Q00056 201-287, R217L) (Q00056 201-287 R217L): as the sequence (Q00056 201-287) above, with R17L counted along it
Chain of HOXA4 (Homo sapiens, UniProt Q00056 201-287, W262F) (Q00056 201-287 W262F): as the sequence (Q00056 201-287) above, with W62F counted along it
Chain of HOXA4 (Homo sapiens, UniProt Q00056 201-287, W262R) (Q00056 201-287 W262R): as the sequence (Q00056 201-287) above, with W62R counted along it
Chain of PRRX1 (P54821 80-166): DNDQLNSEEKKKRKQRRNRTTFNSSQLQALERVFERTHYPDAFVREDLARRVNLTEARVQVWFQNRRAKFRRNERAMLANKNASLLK
Chain of ALX1 (Homo sapiens, UniProt Q15699 118-204, L144R) (Q15699 118-204 L144R): as the sequence (Q15699 118-204 L144V) above, with V27R counted along it
Chain of ALX3 (Homo sapiens, UniProt O95076 139-225, N203Q) (O95076 139-225 N203Q): as the sequence (O95076 139-225 L168V) above, with V30L, N65Q counted along it
Chain of VAX1 (Homo sapiens, UniProt Q5SQQ9 86-172, T142I) (Q5SQQ9 86-172 T142I): as the sequence (Q5SQQ9 86-172 K157R) above, with T57I, R72K counted along it
Chain of ALX3 (Homo sapiens, UniProt O95076 139-225, L168Q) (O95076 139-225 L168Q): as the sequence (O95076 139-225 L168V) above, with V30Q counted along it

For CGAACGCC, the binding signal [1] was 6.33 upbm affinity estimate (log intensity, higher = more binding, comparable within an allelic series), the binding signal [2] was 6.32 upbm affinity estimate (log intensity, higher = more binding, comparable within an allelic series) and the binding signal [3] was 6.54 upbm affinity estimate (log intensity, higher = more binding, comparable within an allelic series).
In the case of CCGGAGCC, the binding signal [4] is reported as 9.74 upbm affinity estimate (log intensity, higher = more binding, comparable within an allelic series), the binding signal [5] is reported as 9.76 upbm affinity estimate (log intensity, higher = more binding, comparable within an allelic series) and the binding signal [6] is reported as 9.77 upbm affinity estimate (log intensity, higher = more binding, comparable within an allelic series). For the same sequence, the binding signal [7] was 9.84 upbm affinity estimate (log intensity, higher = more binding, comparable within an allelic series).
With ACGGCTGG the binding signal [8] was 9.35 upbm affinity estimate (log intensity, higher = more binding, comparable within an allelic series), the binding signal [9] was 9.44 upbm affinity estimate (log intensity, higher = more binding, comparable within an allelic series) and the binding signal [10] was 9.48 upbm affinity estimate (log intensity, higher = more binding, comparable within an allelic series). The binding signal [11] was 9.33 upbm affinity estimate (log intensity, higher = more binding, comparable within an allelic series), the binding signal [12] was 9.33 upbm affinity estimate (log intensity, higher = more binding, comparable within an allelic series) and the binding signal [13] was 9.39 upbm affinity estimate (log intensity, higher = more binding, comparable within an allelic series).
ACGCGCAG was tested, and the binding signal [14] was 9.2 upbm affinity estimate (log intensity, higher = more binding, comparable within an allelic series).
CGGGCTCC was tested, and the binding signal [4] was 9.62 upbm affinity estimate (log intensity, higher = more binding, comparable within an allelic series), the binding signal [8] was 8.72 upbm affinity estimate (log intensity, higher = more binding, comparable within an allelic series) and the binding signal [9] was 8.72 upbm affinity estimate (log intensity, higher = more binding, comparable within an allelic series). The binding signal [5] was 9.45 upbm affinity estimate (log intensity, higher = more binding, comparable within an allelic series), the binding signal [15] was 7.6 upbm affinity estimate (log intensity, higher = more binding, comparable within an allelic series) and the binding signal [10] was 9.02 upbm affinity estimate (log intensity, higher = more binding, comparable within an allelic series). For the same sequence, the binding signal [11] was 8.99 upbm affinity estimate (log intensity, higher = more binding, comparable within an allelic series), the binding signal [6] was 9.29 upbm affinity estimate (log intensity, higher = more binding, comparable within an allelic series) and the binding signal [12] was 8.93 upbm affinity estimate (log intensity, higher = more binding, comparable within an allelic series). The binding signal [16] was 6.15 upbm affinity estimate (log intensity, higher = more binding, comparable within an allelic series), the binding signal [17] was 7.45 upbm affinity estimate (log intensity, higher = more binding, comparable within an allelic series) and the binding signal [18] was 7.45 upbm affinity estimate (log intensity, higher = more binding, comparable within an allelic series). For the same sequence, the binding signal [19] was 6.61 upbm affinity estimate (log intensity, higher = more binding, comparable within an allelic series), the binding signal [13] was 9.04 upbm affinity estimate (log intensity, higher = more binding, comparable within an allelic series) and the binding signal [7] was 9.68 upbm affinity estimate (log intensity, higher = more binding, comparable within an allelic series). For the same sequence, the binding signal [14] was 8.33 upbm affinity estimate (log intensity, higher = more binding, comparable within an allelic series) and the binding signal [20] was 6.27 upbm affinity estimate (log intensity, higher = more binding, comparable within an allelic series).
CCGGCGCG was tested, and the binding signal [1] was 6.28 upbm affinity estimate (log intensity, higher = more binding, comparable within an allelic series), the binding signal [2] was 6.34 upbm affinity estimate (log intensity, higher = more binding, comparable within an allelic series) and the binding signal [3] was 6.04 upbm affinity estimate (log intensity, higher = more binding, comparable within an allelic series).
With CTTAAGTA the binding signal [1] was 9.02 upbm affinity estimate (log intensity, higher = more binding, comparable within an allelic series), the binding signal [2] was 8.85 upbm affinity estimate (log intensity, higher = more binding, comparable within an allelic series) and the binding signal [3] was 9.39 upbm affinity estimate (log intensity, higher = more binding, comparable within an allelic series).
With ACCCGGGC the binding signal [8] was 9.17 upbm affinity estimate (log intensity, higher = more binding, comparable within an allelic series), the binding signal [9] was 9.14 upbm affinity estimate (log intensity, higher = more binding, comparable within an allelic series) and the binding signal [10] was 9.34 upbm affinity estimate (log intensity, higher = more binding, comparable within an allelic series). For the same sequence, the binding signal [11] was 9.22 upbm affinity estimate (log intensity, higher = more binding, comparable within an allelic series), the binding signal [12] was 9.24 upbm affinity estimate (log intensity, higher = more binding, comparable within an allelic series) and the binding signal [13] was 9.37 upbm affinity estimate (log intensity, higher = more binding, comparable within an allelic series).
For CTAATTGC, the binding signal [4] was 10.4 upbm affinity estimate (log intensity, higher = more binding, comparable within an allelic series), the binding signal [5] was 11.8 upbm affinity estimate (log intensity, higher = more binding, comparable within an allelic series) and the binding signal [1] was 11.5 upbm affinity estimate (log intensity, higher = more binding, comparable within an allelic series). For the same sequence, the binding signal [15] was 8.22 upbm affinity estimate (log intensity, higher = more binding, comparable within an allelic series), the binding signal [2] was 11 upbm affinity estimate (log intensity, higher = more binding, comparable within an allelic series) and the binding signal [6] was 13.8 upbm affinity estimate (log intensity, higher = more binding, comparable within an allelic series). For the same sequence, the binding signal [16] was 13 upbm affinity estimate (log intensity, higher = more binding, comparable within an allelic series), the binding signal [17] was 10.3 upbm affinity estimate (log intensity, higher = more binding, comparable within an allelic series) and the binding signal [18] was 9.7 upbm affinity estimate (log intensity, higher = more binding, comparable within an allelic series). The binding signal [19] was 12.9 upbm affinity estimate (log intensity, higher = more binding, comparable within an allelic series), the binding signal [3] was 12.2 upbm affinity estimate (log intensity, higher = more binding, comparable within an allelic series) and the binding signal [7] was 11.4 upbm affinity estimate (log intensity, higher = more binding, comparable within an allelic series). The binding signal [20] was 12.8 upbm affinity estimate (log intensity, higher = more binding, comparable within an allelic series).
With CCACTTTA the binding signal [1] was 8.4 upbm affinity estimate (log intensity, higher = more binding, comparable within an allelic series), the binding signal [2] was 8.44 upbm affinity estimate (log intensity, higher = more binding, comparable within an allelic series) and the binding signal [3] was 8.77 upbm affinity estimate (log intensity, higher = more binding, comparable within an allelic series).
With AATTAGCT the binding signal [8] was 11.7 upbm affinity estimate (log intensity, higher = more binding, comparable within an allelic series), the binding signal [9] was 12.2 upbm affinity estimate (log intensity, higher = more binding, comparable within an allelic series) and the binding signal [1] was 11.5 upbm affinity estimate (log intensity, higher = more binding, comparable within an allelic series). The binding signal [15] was 8.34 upbm affinity estimate (log intensity, higher = more binding, comparable within an allelic series), the binding signal [10] was 11.9 upbm affinity estimate (log intensity, higher = more binding, comparable within an allelic series) and the binding signal [2] was 11.1 upbm affinity estimate (log intensity, higher = more binding, comparable within an allelic series). For the same sequence, the binding signal [11] was 10.4 upbm affinity estimate (log intensity, higher = more binding, comparable within an allelic series), the binding signal [12] was 10.9 upbm affinity estimate (log intensity, higher = more binding, comparable within an allelic series) and the binding signal [17] was 10.3 upbm affinity estimate (log intensity, higher = more binding, comparable within an allelic series). For the same sequence, the binding signal [18] was 9.87 upbm affinity estimate (log intensity, higher = more binding, comparable within an allelic series), the binding signal [13] was 10.9 upbm affinity estimate (log intensity, higher = more binding, comparable within an allelic series) and the binding signal [3] was 12.1 upbm affinity estimate (log intensity, higher = more binding, comparable within an allelic series). For the same sequence, the binding signal [7] was 11.5 upbm affinity estimate (log intensity, higher = more binding, comparable within an allelic series) and the binding signal [20] was 12.4 upbm affinity estimate (log intensity, higher = more binding, comparable within an allelic series).
In the case of ACGGCGGC, the binding signal [16] is reported as 7.01 upbm affinity estimate (log intensity, higher = more binding, comparable within an allelic series), the binding signal [19] is reported as 7.25 upbm affinity estimate (log intensity, higher = more binding, comparable within an allelic series) and the binding signal [20] is reported as 7.25 upbm affinity estimate (log intensity, higher = more binding, comparable within an allelic series).
In the case of CACGCGTG, the binding signal [14] is reported as 9.41 upbm affinity estimate (log intensity, higher = more binding, comparable within an allelic series).
CGGTCGGC was tested, and the binding signal [1] was 6.28 upbm affinity estimate (log intensity, higher = more binding, comparable within an allelic series), the binding signal [15] was 7.66 upbm affinity estimate (log intensity, higher = more binding, comparable within an allelic series) and the binding signal [2] was 6.31 upbm affinity estimate (log intensity, higher = more binding, comparable within an allelic series). The binding signal [17] was 7.79 upbm affinity estimate (log intensity, higher = more binding, comparable within an allelic series), the binding signal [18] was 7.75 upbm affinity estimate (log intensity, higher = more binding, comparable within an allelic series) and the binding signal [3] was 6.46 upbm affinity estimate (log intensity, higher = more binding, comparable within an allelic series).
For CGTGCACG, the binding signal [14] was 9.56 upbm affinity estimate (log intensity, higher = more binding, comparable within an allelic series).
For CACGGGCC, the binding signal [15] was 7.64 upbm affinity estimate (log intensity, higher = more binding, comparable within an allelic series), the binding signal [17] was 7.64 upbm affinity estimate (log intensity, higher = more binding, comparable within an allelic series) and the binding signal [18] was 7.58 upbm affinity estimate (log intensity, higher = more binding, comparable within an allelic series).
For GCGACGCC, the binding signal [16] was 7.12 upbm affinity estimate (log intensity, higher = more binding, comparable within an allelic series), the binding signal [19] was 7.24 upbm affinity estimate (log intensity, higher = more binding, comparable within an allelic series) and the binding signal [20] was 7.22 upbm affinity estimate (log intensity, higher = more binding, comparable within an allelic series).
